Source: publication PMC4336329 (PLoS ONE, 2015)
About 14,000 (4.5%) of roughly 310,000 compounds showed an effect of 50% or more. Effects have a minus sign here. The full list was thinned out, with strong results kept by preference.

The molecules below were run against human ether-à-go-go-related gene (hERG) potassium channel (human, UniProt Q12809) (assay: primary screen, population patch clamp on CHO cells stably expressing hERG; higher = less effect of the substance).
Method: Briefly, Chinese hamster ovary (CHO) cells stably expressing the hERG channel were dislodged from tissue culture flasks and dispensed into PPC plates. […] During the recording, background leak currents were estimated by a 100 ms step to -80 mV from an initial holding potential of -70 mV and subtracted from the subsequent current measurement. The campaign was conducted in two phases using slight differences in recording protocol. In the first phase, the initial voltage pulse used a 100 ms step to -30 mV from a holding potential of -70 mV, a 2 s conditioning step to +25 mV, and a 2 s test step to -30 mV. During the second phase of the screen, the potential during the conditioning step was raised to +45 mV. In both phases of the campaign, a secondary voltage pulse was applied using the same parameters as the second phase initial pulse. The initial and secondary pulses were applied in the absence of compound, and upon application of 1 μM and 10 μM test concentrations. […]
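Also: peak tail current of the secondary pulse compared with the same well before compound.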

Chain of human ether-à-go-go-related gene (hERG) potassium channel (Q12809 whole entry, looked up): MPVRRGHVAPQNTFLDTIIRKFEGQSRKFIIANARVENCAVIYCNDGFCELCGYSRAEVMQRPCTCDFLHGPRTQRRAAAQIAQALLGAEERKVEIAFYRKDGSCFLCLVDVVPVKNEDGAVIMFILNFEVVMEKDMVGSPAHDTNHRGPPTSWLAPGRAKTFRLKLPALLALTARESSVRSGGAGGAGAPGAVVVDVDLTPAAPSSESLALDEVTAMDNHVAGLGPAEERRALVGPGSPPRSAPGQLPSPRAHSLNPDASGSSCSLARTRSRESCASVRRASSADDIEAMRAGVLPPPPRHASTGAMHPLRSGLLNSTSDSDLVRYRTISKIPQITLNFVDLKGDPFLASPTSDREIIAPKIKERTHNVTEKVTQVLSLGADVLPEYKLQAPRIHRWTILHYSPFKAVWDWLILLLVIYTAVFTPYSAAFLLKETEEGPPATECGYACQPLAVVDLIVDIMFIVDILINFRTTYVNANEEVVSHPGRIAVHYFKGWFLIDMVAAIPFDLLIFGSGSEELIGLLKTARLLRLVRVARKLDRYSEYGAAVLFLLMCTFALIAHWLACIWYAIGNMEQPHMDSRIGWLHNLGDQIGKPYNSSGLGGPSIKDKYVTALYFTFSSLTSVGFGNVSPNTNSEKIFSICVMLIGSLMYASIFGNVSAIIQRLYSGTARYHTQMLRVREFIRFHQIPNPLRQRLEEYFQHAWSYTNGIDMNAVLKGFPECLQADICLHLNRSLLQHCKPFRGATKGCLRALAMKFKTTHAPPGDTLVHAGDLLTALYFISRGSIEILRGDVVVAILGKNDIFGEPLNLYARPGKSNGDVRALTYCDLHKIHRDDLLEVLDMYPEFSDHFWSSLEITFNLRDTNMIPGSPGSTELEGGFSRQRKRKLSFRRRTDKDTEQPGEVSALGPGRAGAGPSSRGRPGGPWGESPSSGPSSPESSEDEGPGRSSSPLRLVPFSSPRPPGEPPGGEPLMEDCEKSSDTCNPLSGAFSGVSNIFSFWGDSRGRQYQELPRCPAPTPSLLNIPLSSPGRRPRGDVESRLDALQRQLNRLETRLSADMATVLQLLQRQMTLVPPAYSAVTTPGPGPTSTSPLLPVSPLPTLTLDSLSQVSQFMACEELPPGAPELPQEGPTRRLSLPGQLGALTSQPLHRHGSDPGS

Row | SMILES | hERG current change (%, negative = inhibition) at 10uM [%]
1 | CC(=O)Nc1ccc(S(=O)(=O)N(CC(=O)Nc2cc(C)on2)Cc2ccc(F)cc2)cc1 | -11.5
2 | Cc1ccc(N2C(=O)C(CN3CCOCC3)C2c2ccccc2)cc1 (centres unmarked) | -26.5
3 | N=c1c2c3c(sc2ncn1Cc1ccco1)CCCCC3 | -62
4 | CC(C)(CNC(=O)c1ccc(-c2cccc(C(F)(F)F)c2)o1)N1CCOCC1 | -76.3
5 | COc1cccc(NC(=O)NNS(=O)(=O)c2ccc(OC)cc2OC)c1 | -3
6 | CCCCN(CC)CCNC(=O)c1cn(-c2ccc(Cl)cc2)c(=O)c2ccccc12 | -77.7
7 | CCC1Sc2ccccc2N(CC(=O)NC2CC2)C1=O (centres unmarked) | 7.59
8 | CCOC(=O)C1CCN(c2c(NCc3ccc(N(C)C)cc3)c(=O)c2=O)CC1 | -5.97
9 | CC(C)(C(N)=O)N1CCN(c2ncc(C(F)(F)F)cc2Cl)CC1 | -42.4
10 | O=C(Nc1cccc(Cl)c1)OCc1cncs1 | -2.42
11 | Cc1ccc(Nc2ncc(C(=O)NCCCN3CCN(C)CC3)c3ccccc23)cc1Cl | -61.1
12 | COc1cccc(CNCCc2cccc(F)c2)c1OC.O=C(O)C(=O)O | -5.22
13 | CN(C)S(=O)(=O)c1ccc(C(=O)N2CC(=O)Nc3ccc(F)cc3C2c2ccc(F)cc2)cc1 (centres unmarked) | -21
14 | c1ccc(-c2cc3c(nn2)CCc2nonc2-3)cc1 | 0.384
15 | Cc1c(C(=O)NNC(=O)c2ccncc2)oc2ccccc12 | -5.92
16 | CCOC(=O)CN(C(=O)CSc1nnc(C)n1-c1ccccc1)c1ccccc1 | 6.79
17 | Cn1cccc1-c1nc2ccc(NC(=O)c3cccs3)cc2[nH]1 | -53.3
18 | CCCCn1c(N)c(N(CC(C)C)C(=O)CSC(C)C(=O)Nc2cc(C)on2)c(=O)[nH]c1=O (centres unmarked) | 9.14
19 | COC(=O)c1ccc(N2CCN(C)CC2)c(NC(=O)COc2cccc(C)c2)c1 | -18.9

Row | SMILES | hERG current change (%, negative = inhibition) at 10uM [%]
20 | Cc1cccc(NC(=O)CN2CCN(C(=O)c3ccc(OCc4cn5ccccc5n4)cc3)CC2)c1C | -46.5
21 | O=c1[nH]c2cccnc2n1Cc1ccccc1 | 7.67
22 | Cc1nc2scc(C)n2c(=O)c1S(=O)(=O)NCC1CCN(Cc2ccc(F)cc2)CC1 | -49.7
23 | COc1cc(CNCc2ccccn2)ccc1OCC(N)=O.Cl | -0.0507
24 | CCCCc1cc(=O)oc2cc(C)cc(OCC(=O)Nc3cccnc3)c12 | 26.7
25 | OCCC1CN(Cc2ccccc2O)CCN1CCc1ccccc1 (centres unmarked) | -35.6
26 | CC1=CCC2C(=O)N(c3ccc(OC(=O)c4ccco4)cc3)C(=O)C2C1 (centres unmarked) | 12
27 | CC(C)(C)c1ccccc1OCCN1CCCC1 | -24.1
28 | COc1cc(CN(C)Cc2cccc3ccccc23)cc([N+](=O)[O-])c1O | 11.9
29 | CCCCCCCNC(=O)C1(CC2CC(c3cccc(Br)c3)=NO2)CCN(C(=O)CCCCCBr)CC1 (centres unmarked) | -82.7
30 | CC1CCCCN1S(=O)(=O)c1ccc(C(=O)Nc2nnc(-c3ccco3)o2)cc1 (centres unmarked) | -2.35
31 | Cn1cc(S(=O)(=O)N2CCOCC2)cc1C(=O)Nc1ccc(Cl)cc1 | -51
32 | Cc1cc(C(=O)OCC(=O)NC2CCS(=O)(=O)C2)c(C)n1-c1ccccc1 (centres unmarked) | -6.8
33 | Cc1nc2ccc(C(=O)N/N=C/c3ccccc3O)cc2[nH]1 | 9.25
34 | CCOc1ccccc1NC(=O)NC1(C(=O)NCC2CCCO2)CCCCC1 (centres unmarked) | 15
35 | CC1CCCN(C(=O)C2CCCN(S(=O)(=O)c3cccc4nsnc34)C2)C1 (centres unmarked) | 2.02
36 | Cc1ccc(Cl)cc1N1CCN(Cc2nnnn2Cc2ccco2)CC1 | -37.9
37 | CCC(C)N(C(=O)Cn1nnc2ccccc21)C(C(=O)Nc1ccc(F)cc1)c1cccc(OC)c1 (centres unmarked) | -18.8
38 | CCOC(=O)N1CCN(Cc2nc(N)nc(Nc3ccc(C)cc3C)n2)CC1 | -16.7

Row | SMILES | hERG current change (%, negative = inhibition) at 10uM [%]
39 | O=C(CCN1CCN(C/C=C/c2ccccc2)CC1)Nc1ccccc1F.O=C(O)C(=O)O | -75.1
40 | CN(C)S(=O)(=O)Oc1ccsc1C(=O)Nc1ccc(Cl)cc1 | -33.7
41 | CCOC(=O)N1CCN(C(=O)CCc2c(C)nc3nc(C)nn3c2C)CC1 | -22
42 | O=C(c1ccccc1CCc1ccccc1)N1CCCC1 | 9.12
43 | CC(CCc1ccccc1)NCc1ccncc1 (centres unmarked) | -8.72
44 | CCS(=O)(=O)Nc1ccc(C2=NN(C(=O)c3ccco3)C(c3cccs3)C2)cc1 (centres unmarked) | -1.38
45 | O=C(NCc1cccc(Cl)c1)C1CCCN(c2ncnc3c2nc2n3CCCCC2)C1 (centres unmarked) | -73.5
46 | CCCCn1nnc(NC(=O)c2ccc([N+](=O)[O-])cc2Cl)n1 | -31.1
47 | CCC(CC)c1nnc(NC(=O)c2c(-c3ccccc3)noc2C)s1 | -9.78
48 | COc1ccc(-c2nnc(SCC(=O)c3cccs3)o2)cc1 | -8.4
49 | CC(=O)CSc1ncnc2c1cnn2-c1ccccc1 | 12.6
50 | CC1=CC(C)(C)Nc2ccc(Cc3ccc4c(c3)C(C)=CC(C)(C)N4)cc21 | 13.9
51 | CC(C)N1CCN(Cc2cc3c(cc2Cl)OCO3)CC1CCO (centres unmarked) | -2.34
52 | Cc1cc(C)nc(NC(=O)c2c(F)c(F)c(F)c(C(=O)Nc3cc(C)cc(C)n3)c2F)c1 | -8.14
53 | CCOc1ccccc1NC(=O)c1ccc(OCC)c([N+](=O)[O-])c1 | -10.3
54 | CC(C)CN(C(=O)COC(=O)c1cccc2ccccc12)c1c(N)n(Cc2ccccc2)c(=O)[nH]c1=O | 6.01
55 | CC1Oc2cc3c(-c4c(O)cc(O)c5c(O)c6c(cc45)OC(C)C(C)C6=O)c(O)cc(O)c3c(O)c2C(=O)C1C (centres unmarked) | 10.8
56 | CC(C)(C)OC(=O)N1CCC(c2c(C(=O)NCC3CCN(C4CCCC4)C3)cnn2-c2ccccc2)CC1 (centres unmarked) | -35.8
